Rows were chosen to be rich in hits. Some 13% of all compounds tested hit in one or more screens of this group.
HCV inh: qHTS Assay for Inhibitors of Hepatitis C Virus (HCV); Huh7.5.1 HCVcc-Cre infection, luciferase reporter, 44 h; Potency, µM (doses to about 41.8 µM), inactives show at the highest dose activity change, negative = inhibition, usual class: inhibitors; hit rate 3.4% among 340,000; AID 651820, 2012; note: potency is the fitted concentration of half-maximal effect
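1,000 cells/well; 4 h culture; + compound; + HCVcc-Cre (~0.5 moi); 44 h; luciferase substrate, RT 15 min; read 15 sec.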
HCMV antiviral: qHTS Assay for inhibitors of the human cytomegalovirus (HCMV) | hit rate 4.5% among 410,000 | HFF cells, HCMV-luciferase reporter, 72 h; stronger effect = lower value | activity change, negative = inhibition, % at 57.5 µM; in the data active = activity change below about -60%; inconclusive = no clear call, values can overlap the other calls; inactive = above about -39%
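Inhibition of viral replication was scored as loss of reporter luminescence in HFFs infected with HCMV-luciferase (MOI 1 PFU/cell) for 72 h; compounds tested at 2 doses, normalized to buffer and Salinomycin controls.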
Pf growth 96h: Primary qHTS for delayed death inhibitors of the malarial parasite plastid, 96 hour incubation | hit rate 6.9% among 320,000 | Potency, µM (highest dose often 28.7 µM), for the others: top-dose activity change, negative = inhibition, usual class: inhibitors | P. falciparum luciferase reporter growth, 96 h | AID 504834, 2011; note: potency is the fitted concentration of half-maximal effect
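Compounds incubated with erythrocytes infected by luciferase-expressing P. falciparum (2% hematocrit, 0.05% parasitemia final) for 96 hours, 37 C in 5% CO2. Growth inhibition scored as decreased luciferase luminescence.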
Pf growth 48h: Primary qHTS for delayed death inhibitors of the malarial parasite plastid, 48 hour incubation; P. falciparum luciferase growth in erythrocytes, 48 h; Potency, µM (titrated, usually from 28.7 µM), for the others: top-dose activity change, negative = inhibition, actives largely listed as inhibitors; hit rate 5.9% among 310,000; note: potency is the fitted concentration of half-maximal effect
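Luciferase-expressing parasites in RBCs, 2% Hct / 0.1% parasitemia final; RPMI 1640 + 0.5% Albumax; 37 C, 5% CO2, one generation; luminescence read-out, lower signal = inhibition.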
* hit, by the source's call; u = inconclusive; x = not tested or not shown; [ ] = dose if it differs, or a comment. Unless noted, calls come from the whole dose curve; as a rule, active = well fitted inhibition curve with a large enough effect; inconclusive = small, poorly fitted or top-dose-only effect, or another doubt; inactive = no such curve, though single readings can be large or run the other way. % is set by controls: 0 for no effect and ±100 for the full control effect.

SMILES	HCV inh	HCMV antiviral	Pf growth 96h	Pf growth 48h
Cc1cccc(C)c1NC(=O)C1C(c2ccccc2)=Nc2ccccc2N1C(=O)c1cnccn1 (centres undefined)	x	8	x	x
COCCCn1c(-c2cccc(Cl)c2)nc2c1c(=O)[nH]c(=O)n2Cc1ccccc1	-26%	-32	10µM*	12µM*
Oc1ccc(CNc2ccc(F)cc2)c2cccnc12	u	-14	u	u
COC(=O)c1ccc(NC(=O)c2cccc(NC(=O)c3ccccc3)c2)cc1	-28%	51	8.3µM*	-16%
CCCc1ccc(C(=O)NNC(=O)c2ccc(Cl)cc2)cc1	21%	28	84%	2%
CN1C(=O)c2ccccc2Sc2ccc(NC(=O)NCc3ccc(Cl)cc3)cc21	x	-89*	x	x
O=C(c1cc(NC(=O)C23CC4CC(CC(C4)C2)C3)cc(NC(=O)C23CC4CC(CC(C4)C2)C3)c1)N1CCCCC1	u	x	1.5µM*	1.9µM*
Cc1cc2c(cc1C)-c1c(ssc1=Nc1ccc(S(N)(=O)=O)cc1)C(C)(C)N2	13µM*	117	-27%	-21%
O=C(O)c1cccc(NC(=O)c2cccc(S(=O)(=O)Nc3cccc([N+](=O)[O-])c3)c2)c1	27%	-25	-5%	11%
Cc1ccc(NC(=O)Cn2c(=O)ccc3cc(S(=O)(=O)N4CCC(C)CC4)ccc32)c(C)c1	x	19	x	x
O=S(=O)(c1cccc(S(=O)(=O)N2CCN(c3ncccn3)CC2)c1)N1CCOCC1	10%	-9	12µM*	-24%
CCC(C)n1c(C)nc2c(c1=O)c1nc3ccccc3nc1n2CCC1=CCCCC1 (centres undefined)	17%	-88*	12µM*	13µM*
COc1c(C)cc(S(=O)(=O)Nc2cccc(-c3ccc(N4CCOCC4)nn3)c2)c(C)c1C	x	71	x	x
CCN(C(=O)Cn1c(=O)oc2cc(S(=O)(=O)N3CCCC3)ccc21)c1cccc(C)c1	x	-18	x	x
COc1ccc(-c2cc(CNc3nc(NC(C)C)nc4cc(-c5ccccc5)sc34)on2)cc1	x	-99*	x	x
Cc1ccc(CCNC(=O)C2CCC(CNc3c(N4CCCC4)c(=O)c3=O)CC2)cc1 (centres undefined)	31%	-39	u	x
COc1cccc(CNC(=O)CCC2CCCN(C(=O)c3cccc4c(C)c(C)[nH]c34)C2)c1 (centres undefined)	-20%	-27	-36%[1.15 µM]	12µM*
CCS(=O)(=O)NCCNc1ccc([N+](=O)[O-])cc1	1%	-15	12µM*	-2%
COc1ccccc1N1CCN(C(=O)COc2cc(C)ccc2C)CC1	-1%	-3	0%	-14%
CC(=O)OCC(=O)c1ccc2ccn(C(C)=O)c2c1	-10%	-16	10µM*	4%
CCOc1ccccc1NC(=O)CSc1cc(=O)n(CC)c2ccccc12	x	17	x	x
CCCc1ccc(/C=C2\C(=O)c3ccccc3C(O)=C2C(=O)OCC)cc1	-23%	x	u	4.7µM*
COc1cccc(CN2C(=O)c3ccccc3C2C(=O)NCCc2ccccc2)c1 (centres undefined)	x	18	x	x
CSc1ccc(CCNC(=O)CCc2c(C)nc3ncnn3c2C)cc1	x	10	x	x
CCN(CC)S(=O)(=O)c1ccc2c(c1)c(=O)c(C(=O)N1CCN(c3ccccn3)CC1)cn2C	3%	u	0.52µM*	-7%
SMILES	HCV inh	HCMV antiviral	Pf growth 96h	Pf growth 48h
Cc1ccc2c(=O)cc(C(=O)Nc3ccc(S(=O)(=O)N4CCCCC4C)cc3)oc2c1C (centres undefined)	x	3	x	x
Cc1c(Cl)c([N+](=O)[O-])nn1CC(=O)NCc1ccco1	12%	11	1.5µM*	12%
CC1=CC(=O)N(c2cccc(C(F)(F)F)c2)C1c1ccc(Cl)cc1 (centres undefined)	u	-25	u	8.3µM*
Cc1ccc(/C=C/c2onc(C)c2S(=O)(=O)N2CCC(C(=O)Nc3ccccc3C(F)(F)F)CC2)cc1	x	13	x	x
COC(=O)c1c(NC(=O)Cc2coc3ccc(C(C)C)cc23)sc2c1CCC2	x	16	x	x
CC(C)(C)c1csc(Sc2ccc([N+](=O)[O-])cn2)n1	u	u	u	13µM*
Cn1c2ccccc2c2cc(C(=O)NNC(=O)CCl)sc21	u	-21	9.3µM*	u
CCOc1ccc(NS(=O)(=O)c2ccc3[nH]cc(C(=O)NCC4CCCO4)c(=O)c3c2)cc1 (centres undefined)	12%	10	0.029µM*	111%
Cc1ccc(Cn2ccc(NC(=O)c3cc(-c4ccc(Cl)cc4)on3)n2)cc1	6%	u	14%	69%
O=S1(=O)c2ccc(Br)cc2OC2CCCC[C@@H]2N1Cc1ccccc1 (some centres undefined)	x	9	x	x
O=C(N/N=C/c1ccncc1)c1cc(-c2ccc(Br)s2)[nH]n1	11%	16	12µM*	u
COc1ccc(-c2nc(CCNC(=O)c3ccco3)cs2)cc1OC	u	-101*	u	u
Fc1ccc(OCCCn2ccnc2)cc1	13%	-10	u	-1%
CC(=O)Nc1ccc(S(=O)(=O)NC(=O)C23CC4CC(CC(C4)C2)C3)cc1	2%	-23	0.93µM*	x
O=c1c(-c2ccc3c(c2)OCCO3)coc2cc(O)cc(O)c12	-5%	129	5%	91%
COc1ccc(CNC(=O)Cc2c(C)c3ccc(O)cc3oc2=O)cc1	x	5	x	x
CCOc1ccccc1C(=O)Nc1cc(C(=O)NCC(C)C)ccc1Cl	x	x	1.7µM*	7.4µM*
Cc1ccc(NC(=S)NCC2CCN(C(C)c3ccccc3)C2)cc1C (centres undefined)	-12%	-63*	-86%	u
O=C(CNC1CCCCC1)Nc1ccc([N+](=O)[O-])cc1C(=O)Nc1ccccc1F	u	-35	u	u
CC1CCCN(C(=O)Nc2ccc([N+](=O)[O-])cc2)C1 (centres undefined)	x	-17	x	x
Cc1cc(C)c(Cn2c(=O)n(Cc3ccccc3)c(=O)c3c(C)c(C)sc32)c(C)c1	x	-5	x	x
O=C(CN1CCN(C(=O)N2CCOCC2)CC1)Nc1ccc(Br)cc1	3%	-8	u	21%
Cc1ccccc1C(=O)Nc1ccc2nc(SCC(=O)N3CCc4ccccc43)sc2c1	x	-7	x	x
CCC12CN3CC(CC)(CN(C1)C3c1ccc(OC(C)C)cc1)C2=O (centres undefined)	0%	21	4.7µM*	u
Cc1c(-c2ccccc2)n(-c2ccccc2O)c2nc3c(c(=O)n(C)c(=O)n3C)n12	x	-64*	x	x
COc1ccccc1-n1cnc2cc(NC(=O)c3ccco3)ccc21	u	-8	x	-19%
CCOC(=O)C(=NC(C)C)NNc1cc(Cl)ccc1Cl	-4%	u	0%	u

Screening results from PubChem.
